Laboratory results taken from the OligoGym collection.

Each sequence was assayed against MTG1 (assay: pooled miR-30 sensor sort-seq; sequence = guide strand). Settings: shRNA.
Further: reference of the scale not given here.

Sequence	sensor-assay potency score (higher = more potent)
ATTTTGGACATCACAGCTCTGG	-0.514
TCATCCTTTACACAGTTGGTAA	-1.44
TTTTGGACATCACAGCTCTGGT	-1.25

Each sequence was assayed against MTMR14 in the same assay as above. Settings: shRNA.

Sequence	sensor-assay potency score (higher = more potent)
TGAGATACAGTGTACCAGCAGC	-0.892
TTCGTGTTTGGAATCACGCTGA	0.52
TTTGCTGAGCCGATCTACCAAC	-1.14
TTATTTTGTGATCTGTGTCAAA	-0.837
TCGAAGAGCACAGTCCTCCTCC	-0.118
TTGTCCACCTTCTCAGAGGAGG	-1.29
TTGAACAGGATTACTGGGCAGA	-0.111
TTTGTGATCTGTGTCAAACTGC	0.417
TGACAGGTATCGAAGCAGCTTG	-1.11
TGAAACAGTAGTCTCGGCCAAA	-1.3
TTTGGAATCACGCTGAAACAGT	-0.856
TATTTGACTGACAGGTATCGAA	-0.898

The sequences below were run against MTOR in the same assay as above. Settings: shRNA.

Sequence	sensor-assay potency score (higher = more potent)
TCTCTGGAAACTTCTCTCGGGT	-0.556
TTTGTGTCCATCAGCCTCCAGT	-0.591
TTTTGGGGAAACATATTGCAGC	-1.1
TTTCATGGGATGTCGCTTGTTT	0.0185
TTTGGTATTTGTGTCCATCAGC	-0.533
TTGAGTATTTGTTCTGCTCATA	-0.623
TATCCCTTGACAATTCTGCAGA	-0.562
TATATTCTTCAACAGCAGCTAG	-0.667
TTGGGTCTCATCATTAACCAGG	-0.739
TTCTTCTCCCTGTAGTCCCGGA	-0.437
TTGTTGGCTGCATTGTGCCGGG	-0.403
ATAGCATTGGTCAACATTCTTG	-0.775
TATAATTGGTTCTTCGGTCAAA	-0.45
TTTGATGAGCAGCTCAACTTGC	0.357
TTGACCACTGAAAACATCCCAG	0.0557
TAAATCTCGACCATAGGCCTGA	0.425
TTAGAAGCCACTGTCAGTGGGT	0.584
TTAGAAGGAAAACAAACTCATG	-1.25
TTACTATGTTTCACTGTCCTGG	-0.25
TAGCATTGGTCAACATTCTTGT	0.089
TAGGAATCCGTCCTCGTTCGGG	-0.165
TTCTCTGGAAACTTCTCTCGGG	-0.303
TTATTCTGATACAACATGGTGT	0.00722
TTTAGTTGAGTATTTGTTCTGC	0.462
